Compounds with a hit are over-represented: about 1.1% of the library has one in this group of screens.
HTR5A inv ag – inverse agonist of human HTR5A in OPRM1-OPRD1 counter-screen; HTR5A cell line, luminescence, inverse agonism; inhibition, % at 9.3 µM; 340,000 compounds, 0.083% hits; AID 504634; in the data active = inhibition mostly above about 23%, no sharp cut-off; inactive = mostly below about 18%;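 note: 0% = cells with DMSO and 100% = no-cell wells with DMSO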
MOR-DOR ag-1 – agonists of human mu-delta opioid receptor heterodimerization | P35372+P41143 | cells, OPRM1-OPRD1 heterodimerization, luminescence | activation, % at 9.3 µM | 340,000 compounds, 0.3% hits | AID 504326;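 note: 0% = vehicle-treated cells and 100% = reference agonist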
Target sequence (P35372 whole entry, looked up): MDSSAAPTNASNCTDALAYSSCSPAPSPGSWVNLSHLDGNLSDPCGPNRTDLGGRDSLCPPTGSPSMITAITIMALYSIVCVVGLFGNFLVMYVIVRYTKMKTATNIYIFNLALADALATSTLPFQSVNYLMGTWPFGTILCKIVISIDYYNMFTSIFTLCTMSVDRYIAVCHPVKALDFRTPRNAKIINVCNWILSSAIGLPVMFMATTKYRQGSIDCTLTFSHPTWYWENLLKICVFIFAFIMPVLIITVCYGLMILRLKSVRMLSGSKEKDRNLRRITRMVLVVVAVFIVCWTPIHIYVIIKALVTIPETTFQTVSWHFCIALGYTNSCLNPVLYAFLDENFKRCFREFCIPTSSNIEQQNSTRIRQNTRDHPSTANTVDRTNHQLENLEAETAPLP
Target sequence (P41143 whole entry, looked up): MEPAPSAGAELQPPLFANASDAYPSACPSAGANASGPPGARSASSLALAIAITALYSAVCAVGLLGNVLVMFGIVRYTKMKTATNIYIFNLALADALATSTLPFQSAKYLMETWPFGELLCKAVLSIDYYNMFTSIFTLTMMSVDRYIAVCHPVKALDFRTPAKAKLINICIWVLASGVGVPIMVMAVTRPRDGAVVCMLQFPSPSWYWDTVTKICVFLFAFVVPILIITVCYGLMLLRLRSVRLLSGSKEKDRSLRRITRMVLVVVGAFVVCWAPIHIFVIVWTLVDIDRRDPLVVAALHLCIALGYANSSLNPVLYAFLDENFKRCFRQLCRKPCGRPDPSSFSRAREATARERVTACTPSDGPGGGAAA
HTR5A ag – activates human HTR5A in OPRM1-OPRD1 agonist counter-screen; P47898; HTR5A agonist assay, luminescence, cell-based; activation, % at 9.3 µM; 340,000 compounds, 0.61% hits; AID 504692; in the data active = activation mostly above about 9.5%, no sharp cut-off; inactive = mostly below about 7.6%;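 note: 0% = cells with vehicle only and 100% = reference agonist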
MOR-DOR inv ag – mu-delta opioid heterodimer inverse agonism. P35372+P41143. cell-based MOR-DOR heterodimer luminescence. inhibition, % at 9.3 µM. 340,000 compounds, 0.21% hits; in the data active = inhibition above about 22%, passing the limit was not always enough;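 note: 0% = cells with DMSO and 100% = wells without cells with DMSO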
MOR-DOR ag-2 – promotes OPRM1-OPRD1 heterodimerization in HTR5A counter-screen. shares compounds with HTR5A ag. U2OS counter-screen cells, complementation luminescence, 3 h. activation, % at 9.3 µM. 800 compounds, 13% hits
HTR5A ag conf – HTR5A (human) agonism, confirmation. shares compounds with HTR5A ag. HTR5A agonist cell assay, luminescence. activation, % at 9.3 µM. 800 compounds, 17% hits. AID 504915; in the data active = activation above about 17%;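 note: 0% = cells with vehicle only and 100% = full reference agonist response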
* hit, by the source's call; . = no result shown. Cut-off read from the data, not from the text of the source, unless noted: active = activation above about 18%; inactive = the rest.

SMILES | HTR5A inv ag | MOR-DOR ag-1 | HTR5A ag | MOR-DOR inv ag | MOR-DOR ag-2 | HTR5A ag conf
Cc1cc(OC(=O)c2ccccc2Cl)cc(=O)n1C | -3 | 2 | 16* | -7 | 123* | -4
O=C(NNC(=S)Nc1ccccc1)c1cccc(Br)c1 | -45 | -4 | 18* | 24 | -1 | 4
O=C(CSc1n[nH]c(-c2ccco2)n1)Nc1sc2c(c1C(=O)Nc1ccccc1)CCCC2 | -30 | 1 | 18* | -6 | 3 | 4
N/C(=N\OC(=O)c1ccc2ccccc2c1)c1ccccn1 | -42 | 4 | 16* | -22 | -1 | -1
CCn1c(O)c(C=NCc2cccs2)c(=O)n(CC)c1=S | 9 | 1 | -1 | -6 | . | .
CCOc1ccc(N2CC(C(=O)NCCc3c[nH]c4ccc(OC)cc34)CC2=O)cc1 (stereo not drawn) | -59 | 2 | 20* | -17 | 0 | 0
COc1ccc(NC(=O)CC2C(=O)N(Cc3ccccc3)C(=S)N2CCN2CCOCC2)cc1 (stereo not drawn) | -4 | 1 | 1 | -5 | . | .
O=C(ONC1=NCCCCC1)c1ccc(Cl)cc1 | -65 | 14 | 25* | -72 | 4 | 0
CCOc1ccc(/C(O)=C2/C(=O)C(=O)N(CCOCCO)C2c2cccnc2)cc1 (stereo not drawn) | -3 | -3 | -1 | 15 | . | .
CC1CCCN(C(=O)c2ccc3c(=O)n(Cc4ccc5c(c4)OCO5)c(=S)[nH]c3c2)C1 (stereo not drawn) | 17 | 1 | 4 | -7 | . | .
COc1ccccc1NC(=O)CN1CCN(c2ccccc2)CC1 | 10 | -2 | 15* | 11 | 2 | 1
CCCC(=O)Nn1cnc2c(c1=O)C1(CCCC1)Cc1ccccc1-2 | -51 | -2 | 3 | 9 | . | .
O=C(Nc1ccc(F)c(F)c1)C1CCN(S(=O)(=O)c2cccc3nonc23)CC1 | -12 | 6 | 17* | -35 | 0 | 0
CCCn1c(SCC(=O)N2N=C3/C(=C/c4ccc(OC)cc4)CCCC3C2c2ccc(OC)cc2)n[nH]c1=O (stereo not drawn) | -77 | 2 | 23* | -9 | 26* | 7
COc1ccc(OCC(O)CNC(C)c2ccccc2)cc1 (stereo not drawn) | -10 | 0 | 3 | 1 | . | .
O=C(NCc1ccccc1Cl)NCc1ccccc1Cl | -9 | 0 | -1 | 1 | . | .
COC(=O)CCC(=O)OC1(C)C(=O)C2=CN(CCc3c[nH]c4ccccc34)C(c3ccc(OC)cc3)=CC2=C(Br)C1=O (stereo not drawn) | -98 | 5 | 38* | -27 | 86* | 2
O=C(Oc1c(Cl)cc(Cl)c2cccnc12)c1cccs1 | 11 | 6 | 17* | -29 | 8 | -1
Cc1noc(C)c1C(=O)NNc1ccc(C(C)C)cc1 | 5 | -5 | 0 | 23 | . | .
O=S(=O)(N/N=C\C=C\c1ccccc1)c1ccc(Cl)cc1 | -106 | 8 | 28* | -43 | 4 | 43*
Cc1cc(C)cc(OCC(=O)Nc2ccccc2C(=O)N2CCOCC2)c1 | -8 | 0 | 2 | 0 | . | .
COc1cc(C#Cc2c(-c3cncn3C)n(C)c3ccc(-c4ccc(CN5CCOCC5)cc4)cc23)cc(OC)c1 | -27 | 2 | 16* | -11 | 20* | 4
COC(=O)c1cccc(NC(=O)c2ccco2)c1 | -17 | 0 | 6 | 2 | . | .
Cc1ccccc1C(=O)c1cccn1CC(=O)NCc1ccc2c(c1)OCO2 | -44 | 1 | 17* | -7 | 3 | 24*
COc1ccc(CC(C)N2CCN(c3cccc(C(F)(F)F)c3)CC2)cc1OC (stereo not drawn) | -106 | 5 | 33* | -27 | 11 | 29*
SMILES | HTR5A inv ag | MOR-DOR ag-1 | HTR5A ag | MOR-DOR inv ag | MOR-DOR ag-2 | HTR5A ag conf
COc1ccc(NC(=O)Nc2cccc3c2O[C@H](CN(C)S(=O)(=O)c2ccc(OC)cc2)[C@@H](C)CN([C@H](C)CO)C3=O)cc1 | -7 | -3 | 2 | 14 | . | .
CC(NC(=O)c1ccc(Br)o1)c1ccc(-n2ccnc2)cc1 (stereo not drawn) | -14 | -1 | 4 | 4 | . | .
Cc1cc(=O)[nH]c2ccc(S(=O)(=O)N3CCOCC3)cc12 | -18 | -1 | 0 | 3 | . | .
Cc1ccccc1C(=O)NNC(=O)c1cccc([N+](=O)[O-])c1 | 15 | 2 | 17* | -12 | 2 | 2
CCOC(=O)c1c(-c2ccc(C)cc2)csc1NC(=O)c1cc2ccccc2oc1=O | 10 | -1 | 18* | 8 | 1 | -5
COc1cccc(-c2sc3ccccc3c2-c2ccc(OCCN3CCCC3)cc2)c1 | -54 | 10 | 16* | -53 | 2 | 19*
Cn1ncc([N+](=O)[O-])c1C(=O)Nc1nccs1 | -1 | -1 | 0 | 5 | . | .

Compound activity as filed in PubChem.
